Results filed as inconclusive are left out. Active and inactive are the calls of the source. Calls come from the whole dose curve; as a rule, active = well fitted cell-killing curve with a large enough effect in the repeat runs; inconclusive = weak or mixed curves, or effect the other way; inactive = flat fitted curve, though single readings scatter.
test: Human pregnane X receptor (PXR) small molecule agonists, qHTS cell viability counter screen (AID 1346977); conditions: PXR-Luc HepG2 viability, CellTiter-Fluor, 24 h; series mostly up to 92.4 µM; activity change, negative = cytotoxicity: at the top concentration; note: nearly all actives have a fitted effect of over 50% in size
From the text: U.S. Tox21 Program National Center for Advancing Translational Sciences [NCATS] NIH Chemical Genomics Center [NCGC] U.S. Environmental Protection Agency [EPA] National Institutes of Environmental Health Sciences [NIEHS] National Toxicology Program [NTP] U.S. Food and Drug Administration [FDA] Tox21 Assay Overview: The human pregnane X receptor (hPXR) regulates the expression of several drug metabolizing enzymes and induction of these proteins is a major mechanism for developing drug resistance in cancer. One such key enzyme catalyzing the drug metabolism is cytochrome P450 3A4 (CYP3A4). Changes in CYP3A4 expression affect drug metabolism, thereby reducing the therapeutic efficacy and altering toxicological response to a drug and which finally causes adverse drug interaction. To screen Tox21 libraries for compounds that activate hPXR-mediated CYP3A4 gene expression, PXR-Luc HepG2 cells were used. Also cytotoxicity of the compounds was tested in parallel by measuring the cell viability using CellTiter-Fluor assay system in the same wells.
Tox21 Assay Protocol Summary: PXR-Luc HepG2 cells were dispensed at 2,000 per well in 5uL of assay medium containing 5% charcoal-stripped FBS into white solid bottom 1536-well plates (Corning Life Sciences, Corning, NY) using a Multidrop Combi (Thermo Scientific, Waltham, MA) dispenser. The assay plates were incubated at 37 C and 5% CO2 for 5hr, and then 23nL of compounds dissolved in DMSO and positive control were transferred using a Pintool station (Wako, San Diego, CA). The assay plates were incubated at 37C and 5% CO2 for 24hr. For cytotoxicity read, after 23hr incubation at 37C, 1uL CellTiter-Fluor reagent (Promega Corporation, Madison, WI) was added to each well of the assay plates using Flying Reagent Dispenser (FRD, Aurora Discovery, San Diego, CA). After 1hr incubation at 37C and 5% CO2, the fluorescence signal was quantified using a ViewLux plate reader (PerkinElmer, Shelton, CT).
% is set by controls: 0 for no effect and ±100 for the full control effect.

| Compound | activity change, negative = cytotoxicity |
| --- | --- |
| CCCCCCCCNC | -1.79% (inactive) |
| COc1ccc(CN(CCN(C)C)c2ncccn2)cc1 | -9.81% [at 42.5 µM] (inactive) |
| Cc1c(Cl)cccc1Nc1ccccc1C(=O)O | 0.657% [at 42.5 µM] (inactive) |
| CCCCOC(=O)CC#N | -0.169% (inactive) |
| N#C[C@@H]1CC(F)(F)CN1C(=O)CNC1CC2CCC(C1)N2c1ncccn1 (stereo not given in full) | 34.3% (inactive) |
| O=C(OCCN1CCOCC1)c1cccnc1Nc1cccc(C(F)(F)F)c1 | 10.3% [at 42.5 µM] (inactive) |
| O=C(c1ccc(Cl)cc1)c1ccc(Cl)cc1 | 2.9% (inactive) |
| O=C(O)c1cc(C(=O)O)c(C(=O)O)cc1C(=O)O | 8.15% (inactive) |
| CCOC(=O)CC(O)(CC(=O)OCC)C(=O)OCC | 8.9% (inactive) |
| CC(=O)Nc1ccccc1O | 0.485% (inactive) |
| O=[N+]([O-])c1cccc(I)c1 | 2.73% (inactive) |
| C=C[Si](OCC)(OCC)OCC | -2.9% (inactive) |
| Cc1cc(SC2=C(O)C[C@@](CCc3ccc(N)cc3)(C(C)C)OC2=O)c(C(C)(C)C)cc1CO | 0.123% (inactive) |
| Nc1ccc(F)cc1F | -2.2% (inactive) |
| NC(=O)c1ccccc1 | 21.9% (inactive) |
| CCCc1nc(C)c2c(=O)[nH]c(-c3cc(S(=O)(=O)N4CCN(CC)CC4)ccc3OCC)nn12 | -2.34% [at 42.5 µM] (inactive) |
| Nc1ccc(-c2ccc(F)cc2)cc1 | -2.4% (inactive) |
| CCOc1ccccc1O | 6.56% (inactive) |
| CC(C)(C)NCC(O)COc1ccc(NC(=O)NC2CCCCC2)cc1 (stereo not given) | 1.28% [at 42.5 µM] (inactive) |
| CCCCCCCCCCCCSCCOCCO | 15.7% [at 42.5 µM] (inactive) |

| Compound | activity change, negative = cytotoxicity |
| --- | --- |
| Nc1ncnc2c1ncn2[C@@H]1O[C@H](CO)[C@@H](O)[C@H]1O | 0.949% [at 42.5 µM] (inactive) |
| CCCc1ccc(OC)cc1 | -0.397% (inactive) |
| CCCCCCCCCCCCCCCCC(=O)O | -1.47% [at 42.5 µM] (inactive) |
| O=C(Nc1ccccc1)c1cc([N+](=O)[O-])ccc1Cl | -4.05% (inactive) |
| OCCc1ccncc1 | 3.81% (inactive) |
| CCN(CC)CC(=O)OCC(=O)[C@@]1(O)CC[C@H]2[C@@H]3CCC4=CC(=O)CC[C@]4(C)[C@H]3[C@@H](O)C[C@@]21C | 14.5% [at 42.5 µM] (inactive) |
| FC(F)(Cl)C(F)(Cl)Cl | -0.206% (inactive) |
| c1ccc(CCNc2nc(-c3ccccc3)cs2)cc1 | -3.43% [at 42.5 µM] (inactive) |
| Nc1cccc2c(=O)[nH][nH]c(=O)c12 | 13.3% (inactive) |
| Cc1c(Nc2ncccc2C(=O)O)cccc1C(F)(F)F | 7.63% [at 42.5 µM] (inactive) |
| CC(C)(C)c1ccc(CCC=O)cc1 | -0.485% (inactive) |
| CCOCCn1c(N2CCCN(C)CC2)nc2ccccc21 | -10.6% [at 42.5 µM] (inactive) |
| C[C@@H](O)[C@H]1C(=O)N2C(C(=O)O)=C(S[C@@H]3CN[C@H](CNS(N)(=O)=O)C3)[C@H](C)[C@H]12 | 11.5% [at 42.5 µM] (inactive) |
| CC(C)=CCC/C(C)=C/C=N/O | 8.61% (inactive) |
| CC(C)=CCC[C@H](C)CCO | 5.56% (inactive) |
| O=C(Nc1ccc2c(c1)Cc1ccccc1-2)C(F)(F)F | -1.61% (inactive) |
| C/C(=C\C(C)CC(C)CC(C)C)C1CC(=O)OC1=O (stereo not given) | 2.48% (inactive) |
| CC(C(=O)O)c1ccc(/C=C2\CCCCC2=O)cc1 (stereo not given) | 8.78% [at 42.5 µM] (inactive) |
| COc1ccc(C(=O)Nc2ccccc2)cc1[N+](=O)[O-] | -3.99% (inactive) |
| CC/C=C\CCO | 8.62% (inactive) |
